Test [1] addresses T1, Aspartate--tRNA(Asp/Asn) ligase (Mycobacterium tuberculosis (strain ATCC 25618 / H37Rv)) (UniProt P9WFW3).
T1 sequence (whole entry): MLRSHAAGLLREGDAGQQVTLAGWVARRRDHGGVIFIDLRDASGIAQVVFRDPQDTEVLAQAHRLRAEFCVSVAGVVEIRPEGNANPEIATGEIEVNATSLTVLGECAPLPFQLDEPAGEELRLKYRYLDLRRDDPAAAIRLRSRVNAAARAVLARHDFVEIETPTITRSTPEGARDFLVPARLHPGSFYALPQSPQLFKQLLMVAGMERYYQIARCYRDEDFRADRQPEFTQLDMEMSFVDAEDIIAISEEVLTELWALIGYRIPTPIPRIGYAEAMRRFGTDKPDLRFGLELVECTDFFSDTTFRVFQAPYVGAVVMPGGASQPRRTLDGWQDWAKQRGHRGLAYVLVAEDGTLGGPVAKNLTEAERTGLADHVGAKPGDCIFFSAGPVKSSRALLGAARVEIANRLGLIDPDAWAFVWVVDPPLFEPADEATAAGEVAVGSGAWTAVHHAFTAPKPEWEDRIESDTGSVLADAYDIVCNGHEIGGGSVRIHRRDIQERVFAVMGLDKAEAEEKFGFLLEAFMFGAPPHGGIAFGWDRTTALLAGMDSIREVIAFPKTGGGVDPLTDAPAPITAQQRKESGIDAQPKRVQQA
Nature of the test: Assay for Asp RNA synthetase-1 from Mycobacterium tuberculosis. Type of test: functional. Further details: scale not given: direction of the effect not stated beside the values. Particulars: 30 µM.

Test [2] has as its target Shiga toxin 2 (Escherichia coli O157:H7) (UniProt P09385+P09386). The test is described as follows: E. coli 0.157:H7 Shiga Toxin SOP - stx2 screening assay. Type of test: functional. On the set-up: scale not given: direction of the effect not stated beside the values. The settings on record: 30 µM.

Consider `Cc1ccc(C2CSCCN2C(=O)c2ccsc2)o1` (configuration not stated), for which the Percent Effect in test [1] came out at 3.37%; in test [2], 16.4%.
The corresponding values for `CC(C)c1cc(NCC(O)c2ccc(F)cc2)n2nccc2n1` (configuration not stated) are -1.84% and 7.39%.
For `CNCC(=O)N1CC(c2cc(Nc3ncccn3)nc(C)n2)C1`, in that order: -3.19% and -3.14%.
The corresponding values for `COc1c(CNC2CCN(C(C)(C)C)CC2)c(C(C)C)nn1C` are -0.618% and 30.9%.
Consider `CCNc1cc2c(nn1)CCN(C(=O)Cc1c(C)noc1C)C2`, for which the Percent Effect in test [1] stood at 0.225%; in test [2] it was 16%.
Take `COC(=O)C(NC(=O)C(C)C)c1cc(F)ccc1F` (configuration not stated): the Percent Effect is -0.455% in test [1] and 15.2% in test [2].
The corresponding values for `CCS(=O)(=O)N1CCO[C@H]2[C@H](OCCCn3cccn3)CC[C@@H]21` are 0.786% and -17.2%.
The corresponding values for `Cn1cccc1-c1cc(C(=O)N2CC(c3cccnc3)C2)[nH]n1` are -0.915% and -50.6%.
For the molecule `CN(Cc1ccsc1)C(=O)c1cccc(S(=O)(=O)NC(C)(C)C)c1`, the Percent Effect is -1.73% in test [1] and -33.3% in test [2].
`CCOCC1CN(Cc2cnn(C)c2)Cc2nn(C)cc21` (configuration not stated): the Percent Effect in test [1] is -3.19%; in test [2], -11.8%.
In the case of `CC(C)c1nc2c(n1C)CCN(Cc1nc(-c3cccs3)no1)C2`, the Percent Effect in test [1] is -1.02%; in test [2], -0.957%.
For `c1ccc(C[C@H]2CN(Cc3nccs3)CC[C@H]2OCC2CC2)cc1`, in that order: 3.93% and 16%.
As for `c1cnnc(N2CCCC2CNCc2ccsc2)c1` (configuration not stated), the Percent Effect in test [1] was -3.81%; in test [2], -8.21%.
For `O=C(c1nn(-c2ccccc2F)cc1O)N1CCCC1`, in that order: 3.09% and 16%.
For `CS(=O)(=O)NCCCN1CCCCC1c1cc2ccccc2[nH]1` (configuration not stated), in that order: -1.17% and -11.8%.
On to `CCc1ncnc2c1CCN(Cc1ccc(OC)cc1)CC2`, for which the Percent Effect was -0.259% in test [1] and -28% in test [2].
The corresponding values for `CC(=O)N1CCOCC2(CCN(Cc3ccc(C)s3)CC2)C1` are 0.408% and -23.3%.
For `O=S(=O)(C1CC1)N1C[C@H]2CCC[C@@]2(COc2ccccn2)C1`, in that order: 4.47% and -32.7%.
As for `CN(C)C(=O)CS(=O)(=O)Cc1cc(Cl)c2c(c1)OCCCO2`, the Percent Effect in test [1] is 4.36%; in test [2] it was 29.6%.
For `Cc1ccc(CNCC2CCc3nnc(C(C)C)n3C2)s1` (configuration not stated), the Percent Effect is -3.31% in test [1] and -22.4% in test [2].
For `CCN1CCn2c(C)cnc2C12CCN(C(=O)CC(C)C)CC2`, in that order: 1.31% and -0.923%.
As for `COc1c(CNC2CCOc3ccccc32)c(C(C)C)nn1C` (configuration not stated), the Percent Effect stood at 0.728% in test [1] and 2.37% in test [2].
The corresponding values for `Cc1ccccc1CNC(=O)CN1CCN(Cc2nccn2C)CC1` are 8.88% and 6.67%.
As to `CCC1=N[C@@]2(CC[C@@H]3CN(C(=O)NCC(C)C)C[C@@H]32)C(=O)N1CC(C)C`, the Percent Effect in test [1] is 4.11%; in test [2], -9.55%.
The corresponding values for `Cc1ccc(SCC2CNc3nc4ccccc4c(=O)n32)c(C)c1` (configuration not stated) are 0.0228% and 9.77%.
For `COc1cccc(OCC2CCCN(C(=O)c3cnc(C)nc3O)C2)c1` (configuration not stated), in that order: -0.346% and 2.77%.
The corresponding values for `O=C1CC[C@H]2[C@H](CCN2C(=O)C2CCCO2)N1Cc1ccncc1` (some centres not stated) are 3.48% and -64%.
Turning to `COc1ccc(CN2CCCC2Cn2nc(C)nc2C)cc1F` (configuration not stated), the Percent Effect in test [1] was -1.56%; in test [2], -0.778%.
The corresponding values for `Cc1nc(C)n(C2CCCN(C(=O)c3ccc(N(C)C)nn3)C2)n1` (configuration not stated) are 0.605% and 11.2%.
For `Cc1nn(-c2ccccc2)cc1C(=O)N1CCCC(n2cccn2)C1` (configuration not stated), in that order: -5.22% and -27.4%.
For `Fc1cccc(N2C[C@H]3CCN(c4cccnc4)C[C@H]3C2)c1`, in that order: 6.15% and -16.5%.
Regarding `O=C1C(NCc2nnc3n2CCCC3)CCCN1c1cccc(F)c1` (configuration not stated), the Percent Effect in test [1] is 0.344%; in test [2], -64.6%.
For `CC(NC(=O)NCCCOC1CCCCC1)c1nncn1C` (configuration not stated), in that order: -3.32% and -6.91%.
For `COCCCn1c(CN2CCCC(O)C2)cnc1S(=O)(=O)C1CCCC1` (configuration not stated), in that order: 4.61% and -11.3%.
As to `COc1ccc(S(=O)(=O)NCc2cccnc2N(C)C)cc1F`, the values for the Percent Effect in test [1] and in test [2] were -1.03% and -9.13%, respectively.
For `CCCN(CCO)C(=O)C1CCC(=O)N(CCc2ccc(Cl)cc2)C1` (configuration not stated), in that order: -4.04% and 18%.
For `COc1c(C2CCCN2Cc2c(C)noc2C)c(C)nn1C` (configuration not stated), in that order: 1.48% and 6.54%.
For `CC(=O)N1CCCCC1c1cc(C(=O)N2CCOCC2)[nH]n1` (configuration not stated), in that order: -0.551% and 15.2%.
For `Cc1cc(NC(=O)NCC(O)c2ccc(Cl)cc2Cl)n(C)n1` (configuration not stated), the Percent Effect was -2.66% in test [1] and 24.8% in test [2].
For `CNc1oc(-c2ccc(OC)c(S(=O)(=O)N3CCCCC3)c2)nc1C#N`, the Percent Effect in test [1] is -1.39%; in test [2] it was -28.4%.
The corresponding values for `CCc1nc(CN2CCCN(c3nccs3)CC2)no1` are 2% and -3.78%.
The corresponding values for `CC(C)n1ccnc1C1CCN(C(=O)c2ccccc2)CC1` are -4.71% and 12.4%.
For `COc1cccc2c1OCC(NC(=O)NCc1cccs1)C2` (configuration not stated), in that order: 1.53% and 3.63%.
Regarding `c1cc(OCc2ccc3c(c2)OCCO3)ccc1CNC1CC1`, the Percent Effect in test [1] is -1.05%; in test [2], -54.3%.
For `COc1ccc(CN2CCC3(CC2)CCN(CC(C)C)C3=O)cc1`, the Percent Effect was -3.87% in test [1] and 3.87% in test [2].
The corresponding values for `Cc1nc(C)n(CC2CCCCN2CC(=O)Nc2cccnc2)n1` (configuration not stated) are -1.56% and 7.21%.

The record behind these values is ChEMBL document CHEMBL3988442, “University of Dundee, Small-Polar-MMV Screening Library” (2021).
